Assay outcomes: PubChem BioAssay, National Center for Advancing Translational Sciences (NCATS)
IL1B secr inh: inflammasome signaling inhibition, IL-1 beta readout; THP-1 LPS/ATP IL-1B secretion, AlphaLISA, 16 h; active compounds read low; 360,000 tested, 4.7% active; activity change, % at 57.5 µM; in the data active means activity change below about -50%; inconclusive means mostly about -30% to -49%
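Secreted IL-1B measured by AlphaLISA bead assay after 16 h compound exposure of THP-1 cells; compounds (final up to 57.5 uM) added 1 h before LPS (250 ng/mL) and ATP (1.25 mM) stimulation; lower signal means less secretion.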
RORg inh: inhibitors of mouse ROR gamma transcriptional activity | P51450 | Drosophila S2 Gal4-RORgamma UAS-luciferase reporter, 20 h | Potency, µM (highest dose often 53.6 µM), hits mostly inhibitors | 310,000 tested, 5.4% active | AID 2551; further: nearly all actives have a fitted effect of over 60% in size
Target sequence (P51450 whole entry, looked up, the tested form may be a part): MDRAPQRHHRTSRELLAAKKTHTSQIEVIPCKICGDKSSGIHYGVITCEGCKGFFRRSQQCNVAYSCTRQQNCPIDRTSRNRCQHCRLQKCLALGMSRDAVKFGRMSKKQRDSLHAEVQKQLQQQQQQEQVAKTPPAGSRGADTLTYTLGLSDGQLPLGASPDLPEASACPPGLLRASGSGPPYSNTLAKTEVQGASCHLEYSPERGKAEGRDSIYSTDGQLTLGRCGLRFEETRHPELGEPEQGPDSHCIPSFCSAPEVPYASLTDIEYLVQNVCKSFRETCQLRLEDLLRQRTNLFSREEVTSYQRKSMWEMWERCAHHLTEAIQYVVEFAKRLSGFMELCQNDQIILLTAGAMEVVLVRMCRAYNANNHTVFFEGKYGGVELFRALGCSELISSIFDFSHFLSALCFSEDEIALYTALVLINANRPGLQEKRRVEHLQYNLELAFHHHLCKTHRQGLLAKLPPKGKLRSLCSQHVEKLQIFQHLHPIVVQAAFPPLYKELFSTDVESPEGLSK
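ROR gamma transcriptional activity was tracked as Gal4-UAS luciferase output in stably transfected Drosophila Schneider cells, with compound added 1 hr before 700 uM copper sulfate induction and a 20 hr ambient-temperature incubation.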
DT40 TDP1 no CPT: qHTS for Inhibitors of human tyrosyl-DNA phosphodiesterase 1 (TDP1): qHTS in cells in absence of CPT; DT40 Tdp1-/- hTDP1 cells, no CPT, ATP luminescence, 48 h; Potency, µM (titrated, usually from 46.2 µM), actives largely listed as inhibitors; 420,000 tested, 15% active; further: nearly all actives have a fitted effect of over 55% in size
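Growth of hTDP1-complemented DT40 Tdp1-knockout cells is measured by ATP luminescence after at least 48 hr compound exposure at 37 °C, with DMSO substituting for the 20 nM CPT used in the parallel screen.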
Gal4-VP16 FLuc: inhibits Gal4-VP16 luciferase reporter, ROR gamma counter-screen | Drosophila S2 Gal4-VP16 UAS-luciferase, luminescence, 20 h | 310,000 tested, 3.5% active | AID 2546 | Potency, µM (top dose mostly 53.6 µM), actives largely listed as inhibitors;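 further: Gal4-VP16 expression switched on by copper sulfate through the metallothionein promoter; nearly all actives have a fitted effect of over 50% in size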
DT40 TDP1 CPT: growth inhibition of DT40 Tdp1-/-;hTDP1 cells with camptothecin (screen for TDP1 inhibitors); 420,000 tested, 12% active; Potency, µM (doses to about 46.2 µM), hits mostly inhibitors; chicken DT40 Tdp1-/-;hTDP1 cells + 20 nM CPT, ATP luminescence, 48 h; AID 686979; further: nearly all actives have a fitted effect of over 55% in size
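Chicken DT40 Tdp1-/- cells stably complemented with human TDP1 were seeded at 400 cells/well in medium containing 20 nM camptothecin, exposed to pin-transferred compounds, and grown at 37 °C for at least 48 hr. Viability was read as ATP luminescence.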
LDHA block: inhibitors of human lactate dehydrogenase A; 480,000 tested, 0.15% active; purified LDHA, NADH/diaphorase-resazurin fluorescence; active compounds read low; activity change, % (values are at about 110 or 230 µM); P00338; in the data active means activity change below about -30%; inconclusive means mostly about -25% to -30%
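Human LDH5 at 2 nM final in Tris HCl pH 7.4 with 0.06 mM NADH and 0.2 mM pyruvate, reacted 5 minutes at room temperature. Remaining NADH coupled via diaphorase/resazurin; resorufin fluorescence read at 0 and 20 minutes, normalized to enzyme-free and DMSO wells.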
Numbers stand for hits; i = inactive; ? = inconclusive; nt = not tested or not shown; [ ] = another dose, or the depositor's remark. Sampled rows, rich in hits. Any-hit rate of the full collection: about 18%. Unless noted, the call rests on the fitted dose curve; in most records, active means well fitted curve in the direction sought with a large enough effect; inconclusive means small, poorly fitted or top-dose-only effect, or another doubt; inactive means no such curve, though single readings can be large; an effect the other way counts as inactive or inconclusive.

SMILES	IL1B secr inh	RORg inh	DT40 TDP1 no CPT	Gal4-VP16 FLuc	DT40 TDP1 CPT	LDHA block
CC(C)Cn1c(SCC(=O)NC(c2ccc(F)cc2)C(C)C)nc2ncccc2c1=O (stereo not drawn)	nt	nt	nt	nt	nt	i
COc1ccc(-c2cc(C(=O)NNC(=O)c3csc(N4CCOCC4)n3)c3ccccc3n2)cc1	i	nt	?	nt	i	i
CC(C)(CO)NC/C=C/c1ccccc1	nt	nt	nt	nt	nt	i
COc1ccc(C2c3c(-c4c(C)cc(C)cc4O)n[nH]c3C(=O)N2CCO)cc1OC (stereo not drawn)	nt	nt	nt	nt	nt	i
CCNC(=S)Nc1cc(OC)c(NC(=O)c2ccco2)cc1OC	i	12.6µM	i	i	i	i
CC(=O)Nc1ccc(NC(=O)C2CCCN2c2ncnc3ccccc23)cc1 (stereo not drawn)	nt	nt	nt	nt	nt	i
CC(C)c1nc2ccc(C(=O)NCCCN3CCN(c4cccc(Cl)c4)CC3)cc2o1	nt	nt	21µM	nt	18µM	i
C=CCN=c1sc(C(=O)OC)cc(=O)n1CC=C	i	i	i	i	15µM	i
O=C1CN(c2nc(-c3ccccc3)c3cc(Cl)ccc3n2)c2ccccc2N1	i	i	21µM	i	16µM	i
Clc1ccc(CSc2nccn2Cc2ccccc2)cc1	-73.1	?	16.4µM	i	?	i
COC(C[C@@H]1O[C@@H]1[C@@H](O)[C@@H](C)OCc1ccccc1)OC	i	i	i	i	i	i
O=C(NC(C(=O)c1ccccc1)N1CCCCCC1)c1ccco1 (stereo not drawn)	i	i	21µM	i	23µM	i
O=C(Nc1ccccc1)Nc1ccc(F)c([N+](=O)[O-])c1	-90	?	16µM	i	16µM	i
COc1ccc(OC)c(C(c2nnnn2CCc2ccccc2)N2CCN(c3ccccc3)CC2)c1 (stereo not drawn)	-85.1	i[10 µM]	35.5µM	i	?	i
O=[N+]([O-])c1cc([N+](=O)[O-])c(N2CCOCC2)cc1NCc1ccccc1	i	i	18µM	i[0.365 µM]	8.2µM	i
CC(C)(C)NS(=O)(=O)c1ccc(CCC(=O)Nc2cc(Cl)ccc2Oc2ccccc2)cc1	-63	i	?	i	?	i
CC(C)C(NC(=O)c1cccs1)c1ccc2c(c1)OCCCO2 (stereo not drawn)	nt	nt	nt	nt	nt	i
Cc1c(C(=O)NC(=S)Nc2ccccc2N2CCCC2)cccc1[N+](=O)[O-]	i	?	?	i	?	i
CCCS(=O)(=O)c1nc(S(=O)(=O)c2ccc(C)cc2)c(N2CCCC2)s1	i	i	?	i	?	i
COc1c(C)cc(Br)cc1C(=O)Nc1cccc(-c2nc3ncccc3o2)c1	i	i	20.6µM	i	20.6µM	i
COc1ccc(-c2c(C#Cc3ccsc3)c3cc(-c4ccc5cc[nH]c5c4)ccc3n2C)cc1	i	nt	21µM	nt	?	i
CCC1Oc2ccc(C)cc2N(CC(=O)N(Cc2ccc3c(c2)OCO3)CC2CCCO2)C1=O (stereo not drawn)	?	i	?	i	?	i
CCOc1ccccc1CNCc1cccn1-c1nnc(N2CCN(c3ccccc3)CC2)s1	nt	nt	3.3µM	nt	5.8µM	i
COc1ccc(-c2csc3ncnc(NCCO)c23)cc1	-81	i[1.91 µM]	?	i	?	i
CNc1cc(C)nc2c(-c3ccc(OC)c(OC)c3)c(C)nn12	nt	nt	nt	nt	nt	i
SMILES	IL1B secr inh	RORg inh	DT40 TDP1 no CPT	Gal4-VP16 FLuc	DT40 TDP1 CPT	LDHA block
Cc1cccc(C(=O)NC2=NCCS2)c1	i	11.2µM	i	i	i	i
Cn1c(-c2csc(-c3cccc(C(F)(F)F)c3)n2)n[nH]c1=S	i	4.47µM	?	i	?	i
CCOc1ccc(S(=O)(=O)N2CCOCC2)cc1NC(=O)c1oc2ccccc2c1C	nt	nt	nt	nt	nt	i
O=C(OCc1ccc(-c2ccccc2)cc1)c1cnccn1	nt	nt	nt	nt	nt	i
O=C(Cn1ccc2cc(S(=O)(=O)N3CCCCC3)ccc21)NCc1ccccc1Cl	nt	nt	21µM	nt	18µM	i
Cc1ccc(C(=O)/C(C#N)=C/c2ccc(OCc3ccccc3Cl)cc2)cc1	nt	nt	nt	nt	nt	i
